Assay results published in paper PMC4336329 (PLoS ONE, 2015).
The whole screen tested about 310,000 compounds, of which about 14,000 (4.5%) showed an effect of 50% or more. Effects have a minus sign here. The entries come from a sample that favours strong results as a whole.

Each molecule was assayed against human ether-à-go-go-related gene (hERG) potassium channel (human, UniProt Q12809) (assay: primary screen, population patch clamp on CHO cells stably expressing hERG; higher = less effect of the substance).
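Further: peak tail current of the secondary pulse compared with the same well before compound.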

Chain of human ether-à-go-go-related gene (hERG) potassium channel (Q12809 whole entry, looked up): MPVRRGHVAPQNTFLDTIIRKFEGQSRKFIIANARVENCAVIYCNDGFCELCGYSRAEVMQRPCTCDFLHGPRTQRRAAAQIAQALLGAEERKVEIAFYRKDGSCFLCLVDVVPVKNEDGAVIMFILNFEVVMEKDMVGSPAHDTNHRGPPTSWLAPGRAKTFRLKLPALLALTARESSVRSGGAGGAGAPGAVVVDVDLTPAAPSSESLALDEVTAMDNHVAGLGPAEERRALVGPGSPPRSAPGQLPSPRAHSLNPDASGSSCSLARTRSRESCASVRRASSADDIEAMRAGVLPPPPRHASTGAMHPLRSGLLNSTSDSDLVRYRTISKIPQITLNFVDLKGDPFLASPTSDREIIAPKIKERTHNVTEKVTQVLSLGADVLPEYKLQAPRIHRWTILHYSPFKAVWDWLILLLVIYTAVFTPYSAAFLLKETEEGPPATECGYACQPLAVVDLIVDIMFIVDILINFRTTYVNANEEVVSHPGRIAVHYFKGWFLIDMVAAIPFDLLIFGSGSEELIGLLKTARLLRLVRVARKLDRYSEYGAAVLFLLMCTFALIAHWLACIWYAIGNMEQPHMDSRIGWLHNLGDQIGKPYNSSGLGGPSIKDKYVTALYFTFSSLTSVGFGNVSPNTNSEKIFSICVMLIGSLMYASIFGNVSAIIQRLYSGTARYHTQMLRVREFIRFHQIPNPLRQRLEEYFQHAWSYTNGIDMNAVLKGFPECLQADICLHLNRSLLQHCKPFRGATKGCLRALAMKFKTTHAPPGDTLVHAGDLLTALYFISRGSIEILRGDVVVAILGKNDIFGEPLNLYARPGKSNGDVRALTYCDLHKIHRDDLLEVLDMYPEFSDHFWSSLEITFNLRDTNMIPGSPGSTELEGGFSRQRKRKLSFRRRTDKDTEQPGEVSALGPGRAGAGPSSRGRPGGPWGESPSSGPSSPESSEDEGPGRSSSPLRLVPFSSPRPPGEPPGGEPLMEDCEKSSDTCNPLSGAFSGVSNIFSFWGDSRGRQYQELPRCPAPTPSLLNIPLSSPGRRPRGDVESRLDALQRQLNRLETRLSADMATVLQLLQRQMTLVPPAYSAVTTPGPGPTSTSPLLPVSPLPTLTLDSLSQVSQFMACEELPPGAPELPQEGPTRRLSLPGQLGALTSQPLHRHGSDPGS

Row | SMILES | hERG current change (%, negative = inhibition) at 10uM [%]
1 | O=C(N/N=C/c1cccc([N+](=O)[O-])c1)C(=O)N1CCCCCC1 | -52.5
2 | CC(C)c1c(O)nc(SCc2ccccc2)[nH]c1=O | 11.5
3 | O=C(O)c1ccccc1-c1cc2ccccc2[nH]1 | 19.7
4 | COC(=O)c1ccc(NC2=C(Cl)C(=O)OC2OC(=O)c2ccccc2)cc1 (centres unmarked) | -22.5
5 | COc1ccc(CCn2c(=N)c(C(=O)N3CCN(C)CC3)cc3c(=O)n4ccccc4nc32)cc1 | -76.2
6 | CCCCNC(=O)Nc1c(C(=O)OCC)[nH]c2ccccc12 | 6.83
7 | C[N+]1(CC(O)COc2ccccc2)CCN(C(=O)c2ccc([N+](=O)[O-])cc2)CC1.[I-] (centres unmarked) | -9.95
8 | CCOC(=O)c1c(NC(C)=O)sc2c1CCN(Cc1ccccc1)C2.Cl | -20.5
9 | O=C(COC(=O)c1ccc(O)cc1O)NNC(=O)c1cccs1 | 6.45
10 | O=C(c1ccc(Br)cc1)N1CCCc2ccccc21 | -6.19
11 | O=C(c1ccc2c(c1)OCO2)N1CCN(c2ccc(F)cc2)CC1 | -30.4
12 | CCOc1ccccc1N1CCN(Cc2cnc(-c3ccccc3)[nH]2)CC1 | -40.6
13 | O=C(Nc1ccc(F)c(Cl)c1)c1cccnc1 | -65.9
14 | COc1ccccc1N1CCN(C(=O)CSc2nnc3c4ccccc4nc(Cc4ccccc4)n23)CC1 | -4.18
15 | CN(C)C(=O)CCC(=O)N1CCCCC1C(=O)Nc1ccc(Oc2ccccc2F)cc1 (centres unmarked) | -43.9
16 | O=[N+]([O-])c1ccc(N2CCN(CCOCCO)CC2)c([N+](=O)[O-])c1 | -45.6
17 | O=C(O)c1ccc(N2C(=O)CSC2c2cccc([N+](=O)[O-])c2)cc1 (centres unmarked) | 15.5
18 | Cc1nc2ccc(C(=O)N(C)CC3CCCN(CCc4ccc(Cl)cc4)C3)cc2[nH]1 (centres unmarked) | -61.2
19 | CCOC(=O)c1c(CC(C)C)csc1NC(C)=O | -2.62
20 | C=CCC(=O)NC1CC(C)(C)Cc2c1cnn2-c1ccc(C)cc1 (centres unmarked) | -69.7
21 | CCOC(=O)C1(CCc2ccccc2)CCN(Cc2ccco2)CC1 | -76.5
22 | Cc1ccc(Nc2c(-c3ccc(C)o3)nc3cnccn23)cc1 | 4.98
23 | O=C(C1=C[C@H](c2ccc(C(F)(F)F)cc2)C[C@H](OCCCCO)O1)N1CCN(Cc2ccc3c(c2)OCO3)CC1 | -44.1
